aSyn 5UTR act – Activators via SNCA 5'UTR binding, MLPCN | activity score, % (tested at 7.5 µM), hits read low | alpha-synuclein 5'UTR reporter, activators screen | hit rate 7.1% among 300,000; in the data active means activity score below about -60%
Numbers without * were called inactive. Not all results are given here.

SMILES	aSyn 5UTR act
COC(=O)c1sc(-c2cccs2)cc1N	-86*
CC(=O)Nc1ccc(NC(=O)Nc2ccccc2)cc1	-70*
N#CC1CC(c2ccccc2)=NN1c1ccccc1[N+](=O)[O-] (configuration not stated)	-95*
CCOC(=O)c1c(C)[nH]c(C(=O)Nc2ccc3c(c2)OCO3)c1C	-99*
O=C(O)CSCC(=O)Nc1ccc(C2CCCCC2)cc1	108
O=C(Nc1nccs1)c1ccc(-c2ccc(Cl)cc2)o1	-207*
Nc1c(-c2cccc([N+](=O)[O-])c2)nc2ccccn12	-83*
Clc1ccccc1Cn1nnc(-c2cccs2)n1	-100*
Nc1nc(N)nc(COc2ccccc2)n1	-106*
Cc1ccccc1-c1nc2ccccc2[nH]1	-134*
Cc1cccc(NC(=S)N2N=CCC2c2ccccc2)c1 (configuration not stated)	-125*
O=C(Nc1ccc(Cl)cc1)Nc1cccnc1	-66*
CSc1cccc(NC(=S)N2CCC(c3ccccc3)C2)c1 (configuration not stated)	-76*
CCc1nnc(NC(=O)c2cccc(NC(=O)C(C)C)c2)s1	-81*
O=Cc1cccc(OCc2cccc3ccccc23)c1	-117*
O=C(c1cc(COc2ccc(F)cc2Cl)on1)N1C[C@H]2CC[C@H]1C2	-164*
NC(=O)c1cnn(-c2ccc3ccccc3c2)c1N	-125*
Cc1nn(-c2nc3ccccc3s2)c(N)c1Sc1ccc(F)cc1	-212*
Cc1ccc(-c2nc3ncccc3o2)cc1NC(=O)c1ccc([N+](=O)[O-])o1	-511*
CC(C)(O)C(=O)N/N=C\c1ccc(OC/C=C/c2ccccc2)cc1	-96*
O=C(c1cc2c(=O)n3ccccc3nc2s1)N1CCOCC1	-98*
O=C(N/N=C/c1ccccc1Cl)c1ccc(F)cc1	-189*
Cc1cc(C(=O)COC(=O)c2ccc(Cl)c(S(N)(=O)=O)c2)c(C)n1CC1CCCO1 (configuration not stated)	-104*
COc1cc(/C=N/NS(=O)(=O)c2ccc(C)cc2)ccc1OCc1ccc(C(=O)O)cc1	84
Cc1nn(-c2ccccc2)c(C)c1C(=O)Oc1ccccc1	-115*
SMILES	aSyn 5UTR act
c1ccc2c(c1)Cn1c-2nc2ccccc21	-124*
COc1ccc(-c2cc3nc(CCl)[nH]c(=O)c3s2)cc1	71
Cn1c(=O)oc2cc(S(=O)(=O)CCC(=O)Nc3ccccc3)ccc21	-64*
CCOC(=O)c1c(NC(=S)N2CCN(C)CC2)sc2c1CCN(C(=O)OCC)C2	-63*
O=[N+]([O-])c1ccccc1N/N=C/c1cc2ccccc2nc1Cl	-206*
O=C(/C=C/c1ccc(Cl)c(Cl)c1)N1CCc2ccccc21	-241*
CCC(=O)Nc1cccc(NC(=O)c2cc3ccccc3o2)c1	-168*
COCCCC1CCN(C(=O)C2CCC(=O)N(CCc3ccccc3)C2)CC1 (configuration not stated)	-74*
O=C(NOCc1ccccc1)c1ccccc1	-92*
O=S(=O)(Nc1nc2ccccc2nc1N1CCc2ccccc2C1)c1ccc(Cl)cc1	86
CCC(c1nnnn1CCc1ccccc1)N(Cc1ccco1)Cc1cc2c(C)ccc(C)c2[nH]c1=O (configuration not stated)	44
CC(C)CNC(=O)c1cc(-c2ccco2)on1	-137*
Cc1ccc(-c2noc(CSc3nc(N)cc(N)n3)n2)cc1	-191*
O=C(Nc1cccnc1Cl)c1cc2ccccc2o1	-166*
COc1cccc(C(=O)Nc2ccc(-c3nnc(-c4ccco4)o3)cc2)c1	-127*
Cc1ccc(OCc2ccc(C(=O)O)o2)cc1C	-188*
COc1cccc(N2CCN(C3C4CC5CC(C4)CC3C5)CC2)c1 (configuration not stated)	-95*
Cc1cccc(NC(=O)c2ccc(NCC3CCCO3)c([N+](=O)[O-])c2)n1 (configuration not stated)	-121*
C=CCc1c(C)nc(-c2ccccc2)nc1N/N=C(\C)c1ccc(N)cc1	-69*
N/C(=N\O)c1ccc(NC(=O)c2ccc(Br)o2)cc1	-67*
CC(=O)N(/N=C1\Sc2ccccc2C1=O)c1cccc(C)c1	-127*
O=C1c2cccc3cccc(c23)C(=O)N1CCc1ccccc1	-246*
CCOc1ccc(OCc2cccc(C(=O)O)c2)cc1	84
CCN(CC)C(=S)SCC(=O)c1ccc(Br)cc1	-110*
O=[N+]([O-])c1ccc(NCc2ccc(Cl)cc2)nc1	-105*
SMILES	aSyn 5UTR act
COC(=O)c1c(N)sc(C(=O)NCCc2ccccc2)c1C	105
O=C(CCN1C(=O)c2cccc3cccc(c23)C1=O)N1CCOCC1	-102*
O=C(Nc1cc(Br)ccc1O)c1cc(-c2ccccc2)on1	-131*
O=C(Nc1ccccc1[N+](=O)[O-])C1COc2ccccc2O1 (configuration not stated)	-221*
CCOC(=O)C1C(=O)C=C(Nc2ccccc2F)CC1c1ccccc1 (configuration not stated)	-114*
CCc1nnc(NC(=O)C=C(C)C)s1	-140*
Cc1ccc(Nc2nc(N)nc(-c3oc4ccccc4c3C)n2)cc1	91
O=C(N/N=C/c1sc2ccccc2c1O)c1cccc2ccccc12	92
O=C(c1ccccc1)c1cc(-c2ccccc2)on1	-108*
CSc1ccccc1C(=O)Nc1ccc(C)c(C)c1	-130*
Cn1ncc(SCc2ccccc2)c(Cl)c1=O	-64*
O=C(Cc1cccs1)N/N=C/C=C/c1ccccc1	-70*
CN1CCN(c2ccc(NC(=O)c3cccc(OCc4ccccc4)c3)cc2)CC1	-85*
Fc1ccc(Oc2nc(-c3ccccn3)nc3ccccc23)cc1	-95*
CCc1ccc(OCC(=O)N2CCc3ccccc32)cc1	-190*
COc1ccc(-n2c(C)cc(-c3cn4cccc(C)c4n3)c2C)cc1	-79*
CN(C(=O)c1ccco1)c1nc(-c2ccc(F)cc2)cs1	-146*
CC(=O)/C=C(\C)Nc1ccc(-c2cnc(-c3ccccc3)o2)cc1	-95*
COC(=O)Cc1ccc2sc(-c3ccccc3)nc2c1	-208*
COC(=O)c1ccc(N2C(=O)CC(SCCN)C2=O)cc1 (configuration not stated)	-84*
CSc1nc(-c2ccc(Cl)cc2)nn1S(=O)(=O)c1ccccc1	-74*
CCOc1ccc(S(=O)(=O)N2c3ccccc3CC2C)cc1 (configuration not stated)	93
CC(C)C1COC(c2cccc3ccccc23)=N1 (configuration not stated)	-115*
Cc1c(CC(=O)NC(C)C)c(=O)oc2cc3c(cc12)CCC(C)(C)O3	-78*
O=C1S/C(=C\C=C\c2ccco2)C(=O)N1c1ccccc1	-217*
SMILES	aSyn 5UTR act
C/C(CC(=O)Nc1cccc2c1CCCC2)=N\NC(=O)c1ccccc1N	-110*
c1ccc(OCCSc2nnnn2-c2ccccc2)cc1	-86*
CCc1ccc(C(=O)/C=C/c2cnn(C)c2C)s1	-117*
CCCCc1ccc(NC(=O)OC)cc1	-79*
C=C(C(=O)c1ccccc1)C(C)C(=C)C(=O)c1ccccc1	-149*
Cc1c(O)c(=O)ccn1Cc1ccccc1	68
CC(=O)Nc1cccc(C(=O)/C=C/c2ccc(F)cc2)c1	-103*
COc1ccc2c(c1OC)C(=O)OC2Nc1nc(-c2cc3cc(Br)ccc3oc2=O)cs1 (configuration not stated)	-221*
COc1cc(/C=N/NC(=O)CC2(C)OCCCO2)ccc1OCc1ccccc1	-65*
CC(C)c1ccc(N2C=Nc3ccc(C(C)C)cc3C2)cc1	-63*
CC1CCCC/C1=N\NC(=S)Nc1ccccc1 (configuration not stated)	-132*
Cc1noc(C(=O)Nc2ccc3c(c2)OCO3)c1Cl	-205*
O=C(CSc1ccc(Cl)cc1)Nc1ccc(-c2nc3ccccc3[nH]2)cc1	-94*
CC(c1nccs1)N(C)C(=O)c1cn(Cc2cccc3ccccc23)nn1 (configuration not stated)	-86*

High-throughput results from PubChem.
